Values without a mark were called inactive.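 How the source made its calls: active = curve rank above 3; inactive = curve rank 0.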
system: KeratinoSens (HaCaT ARE-luciferase) cells; test: Nrf2/ARE luciferase activation call in qHTS KeratinoSens assay (1 = active, 0 = inactive)

SMILES	Nrf2/ARE luciferase activation call
CN(C)CCOC(C)(c1ccccc1)c1ccccn1.O=C(O)CCC(=O)O (stereo not given)	not active ARE inducer (skin sensitizer alert)
Cc1occc1C(=O)Nc1ccc(C(=O)N2CCC(F)(F)/C(=C\C(=O)N3CCC(N4CCCCC4)CC3)c3ccccc32)cc1.Cc1occc1C(=O)Nc1ccc(C(=O)N2CCC(F)(F)/C(=C\C(=O)N3CCC(N4CCCCC4)CC3)c3ccccc32)cc1.O=C(O)/C=C/C(=O)O	not active ARE inducer (skin sensitizer alert)
CO[C@@H]1COCC[C@@H]1[NH2+][C@@H]1CC[C@@](C(=O)N2CCc3ncc(C(F)(F)F)cc3C2)(C(C)C)C1.O=C([O-])CCC(=O)O	not active ARE inducer (skin sensitizer alert)
CC(=O)c1ccc2c(c1)N(CCCN(C)C)c1ccccc1S2.O=C(O)/C=C\C(=O)O	not active ARE inducer (skin sensitizer alert)
C[C@H](N)[C@H](O)c1cccc(O)c1.O=C(O)[C@@H](O)[C@@H](O)C(=O)O	not active ARE inducer (skin sensitizer alert)
CCCC[N+]1(C)CCCCC1.O=S(=O)([O-])C(F)(F)F	not active ARE inducer (skin sensitizer alert)
CN(C)CCOc1ccccc1Cc1ccccc1.O=C(O)CC(O)(CC(=O)O)C(=O)O	not active ARE inducer (skin sensitizer alert)
CCC[N+]1(C)CCCC1.O=S(=O)([O-])C(F)(F)F	not active ARE inducer (skin sensitizer alert)
NC(CO)(CO)CO.O=C(c1ccccc1)c1ccc2n1CC[C@H]2C(=O)O	not active ARE inducer (skin sensitizer alert)
C[C@@H](C1=C(CCN(C)C)Cc2ccccc21)c1ccccn1.O=C(O)/C=C\C(=O)O	not active ARE inducer (skin sensitizer alert)
Nc1c2c(nc3ccccc13)CCCC2O.O=C(O)/C=C\C(=O)O (stereo not given)	not active ARE inducer (skin sensitizer alert)
CN1Cc2c(N)cccc2C(c2ccccc2)C1.O=C(O)/C=C\C(=O)O (stereo not given)	not active ARE inducer (skin sensitizer alert)
CCN(CC)CCOC(=O)C1(c2ccccc2)CCCC1.CCN(CC)CCOC(=O)C1(c2ccccc2)CCCC1.O=S(=O)(O)CCS(=O)(=O)O	not active ARE inducer (skin sensitizer alert)
C[NH+](C)CCC(c1ccc(Cl)cc1)c1ccccn1.O=C([O-])/C=C\C(=O)O (stereo not given)	not active ARE inducer (skin sensitizer alert)
COC[C@H](c1ccc(C(F)(F)F)cc1)N1CCN(C2(C)CCN(C(=O)c3c(C)ncnc3C)CC2)C[C@H]1C.O=C(O)/C=C\C(=O)O	not active ARE inducer (skin sensitizer alert)
NC[C@H](O)c1ccc(O)c(O)c1.O=C(O)C(O)C(O)C(=O)O.O=C(O)C(O)C(O)C(=O)O	not active ARE inducer (skin sensitizer alert)
CN(C)CCN(Cc1ccccc1)c1ccccn1.O=C(O)CC(O)(CC(=O)O)C(=O)O	not active ARE inducer (skin sensitizer alert)
CCCCCC[n+]1ccccc1.O=S(=O)([O-])C(F)(F)F	not active ARE inducer (skin sensitizer alert)
O=C(CCC1CCN(Cc2ccccc2)CC1)c1ccc2c(c1)NCCCC2.O=C(O)/C=C/C(=O)O	not active ARE inducer (skin sensitizer alert)
CC(C)NCC(O)COc1ccc(COCCOC(C)C)cc1.CC(C)NCC(O)COc1ccc(COCCOC(C)C)cc1.O=C(O)/C=C/C(=O)O (stereo not given)	not active ARE inducer (skin sensitizer alert)

Source: the supplement of paper PMC10933113
